TDP1 cell CPT – DT40-hTDP1 cell growth loss with CPT | chicken DT40 Tdp1-/-;hTDP1 cells + 20 nM CPT, ATP luminescence, 48 h | Potency, µM (titrated, usually from 46.2 µM), for the others: top-dose activity change, negative = growth inhibition, most hits filed as inhibitors | 420,000 tested, 12% active; also: potency is read from the fitted curve at half-maximal effect; nearly all actives have a fitted effect of over 55% in size
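Chicken DT40 Tdp1-/- cells stably complemented with human TDP1 were seeded at 400 cells/well in medium containing 20 nM camptothecin, exposed to pin-transferred compounds, and grown at 37 °C for at least 48 hr. Viability was read as ATP luminescence.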
ALOX12 inh – ALOX12 (human) lipoxygenase inhibition | P18054 | AID 1671190 | 580,000 tested, 1.1% active | purified 12hLO, xylenol orange hydroperoxide absorbance | Potency, µM (top dose mostly 108 µM), for the others: at the highest dose activity change, negative = inhibition, actives largely listed as inhibitors; also: potency is read from the fitted curve at half-maximal effect
Target sequence (P18054 whole entry, looked up): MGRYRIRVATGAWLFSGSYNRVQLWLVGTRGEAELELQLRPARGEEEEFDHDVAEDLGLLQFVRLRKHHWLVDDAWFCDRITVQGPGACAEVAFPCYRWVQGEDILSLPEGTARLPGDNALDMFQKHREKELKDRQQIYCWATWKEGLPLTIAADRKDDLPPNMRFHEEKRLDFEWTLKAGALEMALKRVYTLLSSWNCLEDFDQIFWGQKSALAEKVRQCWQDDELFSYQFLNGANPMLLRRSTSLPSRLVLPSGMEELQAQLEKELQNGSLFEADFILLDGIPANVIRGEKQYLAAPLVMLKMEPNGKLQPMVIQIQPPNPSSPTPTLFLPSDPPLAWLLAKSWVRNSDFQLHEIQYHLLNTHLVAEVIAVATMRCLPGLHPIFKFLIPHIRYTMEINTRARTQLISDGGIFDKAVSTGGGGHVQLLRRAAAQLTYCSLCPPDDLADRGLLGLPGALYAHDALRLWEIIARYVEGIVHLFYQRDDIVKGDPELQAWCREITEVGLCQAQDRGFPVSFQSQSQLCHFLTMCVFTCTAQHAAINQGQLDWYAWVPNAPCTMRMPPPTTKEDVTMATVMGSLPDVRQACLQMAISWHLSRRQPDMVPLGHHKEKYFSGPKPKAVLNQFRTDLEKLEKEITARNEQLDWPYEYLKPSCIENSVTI
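Purified human 12hLO (150 nM final) in 25 mM Hepes, 0.01% Triton X-100, pH 7.0 was preincubated 15 min at room temperature with compound. Then 40 uM arachidonic acid was added, 30 min. Hydroperoxide was read by Fe-XO absorbance ratio 573/405 nm.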
IL-1B inflam inh – inhibitors of inflammasome signaling (IL-1 beta secretion). 360,000 tested, 4.7% active. THP-1 LPS/ATP IL-1B secretion, AlphaLISA, 16 h; stronger effect = lower value. activity change, % at 57.5 µM; in the data active = activity change below about -50%; inconclusive = mostly about -30% to -49%
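Secreted IL-1B measured by AlphaLISA bead assay after 16 h compound exposure of THP-1 cells; compounds (final up to 57.5 uM) added 1 h before LPS (250 ng/mL) and ATP (1.25 mM) stimulation; lower signal means less secretion.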
DT40 TDP1 no CPT – qHTS for Inhibitors of human tyrosyl-DNA phosphodiesterase 1 (TDP1): qHTS in cells in absence of CPT. DT40 Tdp1-/- hTDP1 cells, no CPT, ATP luminescence, 48 h. Potency, µM (titrated, usually from 46.2 µM), without a hit: at the top dose activity change, negative = growth inhibition, most hits filed as inhibitors. 420,000 tested, 15% active. AID 686978, 2013; also: potency is read from the fitted curve at half-maximal effect; nearly all actives have a fitted effect of over 55% in size
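Camptothecin absent (DMSO only). Human TDP1-complemented DT40 knockout cells, 400 cells/well, 37 °C for minimum 48 hr; ATP measured via CellTiter-Glo, 30 min dark incubation, luminescence.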
HT1080 IDH1KD tx – HT-1080 IDH1 knockdown cell toxicity (counter line) | HT-1080 IDH1 knockdown viability, ATP luminescence, 48 h | 360,000 tested, 2% active | Potency, µM (doses to about 46.1 µM), inactives show top-dose activity, negative = toxicity, hits mostly cytotoxic;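 also: potency is read from the fitted curve at half-maximal effect; 0% = DMSO wells and -100% = cell-free medium wells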
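HT-1080-IDH1KD cells (IDH1 knocked down), 750/well in RPMI with 5% FBS, treated with compound 48 h at 37 degrees C. Viability by CellTiter-Glo luminescence, normalised to DMSO and no-cell wells; concentration-response curves classed.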
HT1080NT lethal – kills 2HG-producing HT-1080-NT fibrosarcoma cells; HT-1080-NT fibrosarcoma viability, CellTiter-Glo ATP luminescence, 48 h; Potency, µM (titrated, usually from 46.1 µM), for inactives: top-dose activity, negative = less viability, usual class: cytotoxic; 360,000 tested, 1.6% active;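 also: NT is the 2HG producing partner of a matched IDH1 knockdown line; potency is read from the fitted curve at half-maximal effect; 0% = DMSO-treated cells and -100% = media-only wells without cells; nearly all actives have a fitted effect of over 55% in size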
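Viability by CellTiter-Glo luminescence after 48 h compound exposure at 37C of HT-1080-NT cells (750/well, RPMI, 5% FBS). % activity scaled between DMSO wells and medium-only wells, then curve-fitted and categorized by curve class.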
Starred values were filed as active, the others as inactive; i = inactive; ? = inconclusive; . = not tested or not shown; [ ] = remark or other dose. Shown is part of a subset that was picked to be rich in hits. Unless noted, calls follow the shape of the dose curve; as a rule, active = well fitted curve in the direction sought with a large enough effect; inconclusive = small, poorly fitted or top-dose-only effect, or another doubt; inactive = no such curve, though single readings can be large; an effect the other way counts as inactive or inconclusive. Unless noted, % is scaled to controls: 0 for no effect and ±100 for the full control effect.

SMILES | TDP1 cell CPT | ALOX12 inh | IL-1B inflam inh | DT40 TDP1 no CPT | HT1080 IDH1KD tx | HT1080NT lethal
COc1cc2ncnc(NCc3ccc(F)cc3)c2cc1OC | -23% | 23% | 0 | ? | -9% | -2%
O=S1(=O)c2ccccc2Nc2ccccc21 | 8% | 0% | -73* | -24% | 4% | -3%
O=C(NCc1nc2ccccc2[nH]1)C1=C[C@@H](c2ccc(Br)cc2)C[C@@H](OCc2ccc(CO)cc2)O1 | 9.2µM* | -3% | 0 | 18µM* | ? | -30%
CC(C)CC(N)c1csc(NC(=O)Nc2ccccc2C(C)(C)C)n1 (configuration not stated) | ? | 3% | ? | ? | ? | ?
Cc1ccc(/C(O)=C/C(=O)C(=O)NNC(=O)C(O)(c2ccccc2)c2ccccc2)cc1 | -5% | ? | 0 | -10% | ? | ?
Cn1nnc2cc(C(=O)NC3CCCCC3)ccc21 | 5% | 0% | 30 | -1% | 15% | 21%
CC(=O)N(c1ccccc1C)S(=O)(=O)c1ccc(Cl)cc1 | ? | -3% | 63 | -15% | -23% | -15%
COc1ccc(/C=N/NC(=O)CCSc2nc3ccccc3s2)cc1OC | 13µM* | 4% | -20 | 29µM* | -4% | -3%
CC1(C)Cc2c(ccc3ccccc23)C(CCl)N1 (configuration not stated) | . | 5.6µM* | . | . | . | .
COc1ccc(-n2nc(C#N)c(Cl)cc2=O)cc1 | 3.3µM* | -10% | -106* | 4.6µM* | 13µM* | 7.3µM*
O=S(=O)(c1ccc(Br)cc1)N1CCN(c2cc(-c3ccccc3)nc3ncnn23)CC1 | 13µM* | -14% | ? | 26µM* | -3% | 13%
O=C(Nc1ccc2nn(-c3ccccc3)nc2c1)c1ccc2c(c1)OCCO2 | ? | ? | -7 | 7.3µM* | -30% | -25%
O=C(Nc1ccccc1)Nc1cccc(-c2nnco2)c1 | -4% | . | 9 | ? | 0% | 20%
Cc1cc(-c2nnc3sc(C4CCCCC4)nn23)n[nH]1 | ? | 0% | -21 | -20% | 21% | 19%
CCN(CC)C(=O)Cn1c(SCC(=O)Nc2ccc(F)cc2)nc2ccccc21 | ? | 4% | . | ? | . | .
N#Cc1ccc(C(=O)Nc2nc3ccccc3[nH]2)cc1 | 4% | -12% | -19 | ? | ? | ?
Cc1ccc2ncnc(Nc3ccccc3)c2c1 | -22% | 1% | -3 | ? | -3% | -2%
O=S(=O)(Nc1nc2ccccc2nc1Nc1cccc(Br)c1)c1ccc(F)cc1 | . | 41% | . | . | . | .
COc1ccccc1/C=C/C(=O)c1cc(F)ccc1OC(=O)c1ccccc1Br | . | 8% | . | . | . | .
c1ccc2sc(C3CCN(Cc4nnnn4Cc4ccc5c(c4)OCO5)CC3)nc2c1 | ? | -18% | -4 | 18µM* | -4% | -3%
O=C(Nc1cc(S(=O)(=O)N2CCCCC2)ccc1Cl)c1ccccc1NS(=O)(=O)c1ccc(F)cc1 | 5.2µM* | ? | -22 | 2.6µM* | ? | 0.58µM*
CC(=O)c1ccc(N2CCN(C(=O)C3CCN(S(=O)(=O)c4cccc5nonc45)CC3)CC2)cc1 | ? | -23% | . | 23µM* | . | .
Cc1ccccc1-n1ncc2c1CC(C)(C)CC2NC(=O)CSc1ccncc1 (configuration not stated) | ? | 3% | -9 | 16µM* | 0% | 7%
CCOC(=O)C1CCC(CN(Cc2ccc(OC)cc2)S(=O)(=O)c2ccc(C)cc2)CC1 (configuration not stated) | 21µM* | -16% | . | 13µM* | . | .
COc1ccc(/C=N/NC(=O)c2cc3cc(OC)c(OC)cc3[nH]2)cc1 | ? | 7% | -51* | -24% | 8% | -1%
SMILES | TDP1 cell CPT | ALOX12 inh | IL-1B inflam inh | DT40 TDP1 no CPT | HT1080 IDH1KD tx | HT1080NT lethal
CCN(CC)CCN1CCN(c2cncc(-c3ccc4ccccc4c3)n2)CC1 | 12µM* | ? | -59* | 16µM* | 16µM* | 23µM*
COc1ccc(C(NC(=O)COc2ccc(-c3ccccc3)cc2Cl)c2nccn2C)cc1 (configuration not stated) | . | 8% | . | . | . | .
COc1cc(-c2nc(-c3ccc(NC(=O)c4ccc(Br)o4)cc3)no2)cc(OC)c1OC | 13µM* | -21% | 42 | 16µM* | ? | ?
CCOC(=O)C1=C(C)NC(=O)NC1c1cn(-c2ccccc2)nc1-c1ccc(OC(C)C)cc1 (configuration not stated) | ? | -7% | . | 16µM* | . | .
CSCCC(NC=O)C(=O)NC(CC(C)C)C(=O)NC(Cc1ccccc1)C(=O)O (configuration not stated) | -4% | . | . | -3% | . | .
FC(F)(F)c1cccc2c(N3CCC4(CCCN4Cc4ncc[nH]4)CC3)ccnc12 | . | 160% | . | . | . | .
N#CC1(NC(=O)CN2C(=O)c3ccccc3C2=O)CCCCC1 | 11% | 3% | 4 | -10% | -3% | -21%
O=C(O)c1ccc(/C=N/Nc2ccc(F)cc2F)cc1 | 14% | ? | 3 | 2% | 5.2µM* | 3.3µM*
Cc1ccc(-c2nnc3c4ccccc4c(C)nn23)cc1S(=O)(=O)N1CCN(CCO)CC1 | ? | 0% | ? | 18µM* | -27% | -26%
COc1cc(C(=O)Nc2cccc(-c3nc4ccccc4o3)c2)cc(OC)c1OC | . | 2% | . | . | . | .
O=C(COc1ccccc1Cl)NCCCNC(=O)c1cccnc1 | ? | 25% | 7 | ? | ? | 26µM*
